HCV inhibitor: qHTS Assay for Inhibitors of Hepatitis C Virus (HCV). Potency, µM (highest dose often 41.8 µM), most hits filed as inhibitors. Huh7.5.1 HCVcc-Cre infection, luciferase reporter, 44 h. 340,000 compounds, 3.4% hits
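Infectious HCV cell culture screen: compound-treated cells (1,000/well, pre-plated 4 h) are infected with HCVcc-Cre at roughly 0.5 moi and grown 44 h. Infection is quantified by luciferase signal after 15 min substrate incubation at room temperature.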
Pf growth 96h: Primary qHTS for delayed death inhibitors of the malarial parasite plastid, 96 hour incubation | P. falciparum luciferase reporter growth, 96 h | Potency, µM (titrated, usually from 28.7 µM), most hits filed as inhibitors | AID 504834, 2011 | 320,000 compounds, 6.9% hits
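Cell-based qHTS: luciferase-tagged P. falciparum in erythrocytes (2% hematocrit, 0.05% parasitemia final) incubated with compounds for 96 hours, 37 C, 5% CO2; luciferase detection reagent then added and luminescence measured.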
Lassa entry inh: qHTS for Inhibitors of binding or entry into cells for Lassa Virus | 300,000 compounds, 1.2% hits | Lassa virus pseudotype entry inhibition, cell reporter | Potency, µM (top dose mostly 37.9 µM), actives largely listed as inhibitors; calls by dose curve; tested in HEK293 cells; further: nearly all actives have a fitted effect of over 50% in size
HCMV inh: qHTS Assay for inhibitors of the human cytomegalovirus (HCMV). 410,000 compounds, 4.5% hits. activity change, negative = inhibition, % at 57.5 µM. HFF cells, HCMV-luciferase reporter, 72 h; hits give low values. AID 1259415, 2018; in the data active means activity change below about -60%; inconclusive means no clear call, values can overlap the other calls; inactive means above about -39%
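After 16 h attachment at 37C, HFF cells received test compound and HCMV-luciferase (1 PFU/cell); reporter luminescence read 72 h later, data normalized against buffer-only and known inhibitor Salinomycin.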
MARV entry inh: qHTS for inhibitors of binding or entry into cells for Marburg Virus | Marburg virus pseudotyped entry inhibition, cell reporter | Potency, µM (series often up to 37.8 µM), usual class: inhibitors | 300,000 compounds, 1.8% hits | AID 540276, 2011; calls by dose curve; tested in HEK293 cells
Pf growth 48h: Primary qHTS for delayed death inhibitors of the malarial parasite plastid, 48 hour incubation; P. falciparum luciferase growth in erythrocytes, 48 h; Potency, µM (titrated, usually from 28.7 µM), actives largely listed as inhibitors; 310,000 compounds, 5.9% hits; AID 504832, 2011
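A one-generation exposure of luciferase-tagged malaria parasites in RPMI 1640/Albumax erythrocyte culture, 37 C and 5% CO2. Inhibition is inferred from decreased luminescence after adding detection reagent.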
A number is an active result; – = inactive; ? = inconclusive; · = no result given; [ ] = another dose, or the depositor's remark. The list is not random: actives were taken first. Their share in the collection is about 14%. Unless noted, the call rests on the fitted dose curve; in most records, active means well fitted inhibition curve with a large enough effect; inconclusive means small, poorly fitted or top-dose-only effect, or another doubt; inactive means no such curve, though single readings can be large or run the other way.

SMILES	HCV inhibitor	Pf growth 96h	Lassa entry inh	HCMV inh	MARV entry inh	Pf growth 48h
COc1ccc(NC(=O)CSc2nnc(Cn3cnc4ccccc43)n2C)cc1	–	2.3µM	–	–	–	–
CN(C)C/C=C(\c1ccc(Br)cc1)c1cccnc1	?	?	·	–	?	14.7µM
CSc1ccc(CCNC(=O)C2=C(C)C(=O)OC23CCCCC3)cc1	·	·	?	–	–	·
COc1ccccc1NC(=O)Nc1ccccc1Br	?	–	–	–	–	?
O=C(NC1CCCC1)C(c1ccc(Cl)cc1)N(Cc1ccc(F)cc1)C(=O)CCl (stereo not drawn)	?	–	?	·	?	–
COCc1cc(N2CCN(C(=O)OC(C)(C)C)C[C@H]2C)ccc1N1CC[C@@H](O)C1	·	·	·	–	·	·
O=C(CCCSc1nc(-c2ccco2)cc(C(F)(F)F)n1)Nc1ccc2c(c1)OCO2	3.98µM	?	–	–	–	?
Cc1cccc(Nc2c([N+](=O)[O-])cc(C(=O)N3CC(=O)Nc4ccccc43)cc2[N+](=O)[O-])c1	?	?	·	–	·	9.3µM
CCOP(=O)(OCC)c1nc(-c2cccc3ccccc23)oc1NCc1ccc(OC)cc1	?	13.1µM	?	–	?	?
Cc1c(C)c2ccc(OCC(=O)Nc3ccccn3)c(C)c2oc1=O	–	–	·	-84	·	–
O=C(NCC1CC1)c1ccc2nc([C@@H]3O[C@H](CO)[C@H](O)[C@H](O)[C@H]3O)[nH]c2c1	·	·	·	–	·	·
CC(C)Oc1ccc(CNC(=O)c2ccc(NC(=O)c3nsc4ccccc34)cc2)cc1	·	·	?	–	·	·
CC(C)(C)c1cccc(/C=N\O)c1O	·	·	·	·	–	·
CC1=C(C(=O)N2CCOCC2)CC(CC(=O)NCC2CCCCC2)C(=O)N1CCC1=CCCCC1 (stereo not drawn)	·	·	·	–	·	·
C#CCOCCOCCOCCNc1nc(N2CCN(C(=O)CCCCCCCCCCNC(=O)[C@H](CO)n3cc(CCCSC)nn3)CC2)nc(N2CCN(C(=O)CCCCCCCCCCNC(=O)[C@H](CCCCN)n3cc(CCO)nn3)CC2)n1	–	·	·	–	·	·
c1ccc(C2[C@H]3CN(CC4CCCCC4)[C@H](c4ccccc4)C34CC2(c2cccnc2)C4)cc1 (stereo partly drawn)	–	?	·	–	·	4.1µM
O=c1[nH]c(C2CCCN(S(=O)(=O)c3ccc(F)cc3)C2)nc2c1nnn2Cc1ccccc1 (stereo not drawn)	–	–[5.75 µM]	–	–	–	13.1µM
Cc1ccc(C)c(CN2C(=O)c3ccccc3S(=O)c3ccc(C(=O)NCc4ccccc4)cc32)c1 (stereo not drawn)	·	·	–	?	?	·
Cc1ccc(-n2cnc3cc(C(=O)NCc4ccccc4Cl)ccc32)c(C)c1	·	·	–	–	·	·
C=CCOc1ccccc1CN1CCC(n2nccc2NC(=O)C2CCOC2)CC1 (stereo not drawn)	–	?	–	?	–	–
Cc1cccc(C(=O)NCc2nnc(SCC(=O)Nc3ccccc3F)n2-c2ccccc2)c1	·	·	–	–	?	·
CN(CC(=O)Nc1ccc(Cl)cc1)c1ccc(S(=O)(=O)N2CCCCC2)cc1[N+](=O)[O-]	12.6µM	2.94µM	?	-67.7	?	?
COc1ccc(-n2c(C)cc(/C=C3/SC(=S)N(C)C3=O)c2C)cc1	–	0.33µM	–	?	?	–
COc1cc(CCN2C(=O)N[C@@H](c3cccc(C(F)(F)F)c3)C(C(C)=O)=C2C)cc(OC)c1OC	?	10µM	?	·	–	13µM
CN(CC(=O)Nc1ccc(S(=O)(=O)N2CCCC2)cc1)Cc1ccc(Cl)cc1Cl	?	?	?	–	?	?
SMILES	HCV inhibitor	Pf growth 96h	Lassa entry inh	HCMV inh	MARV entry inh	Pf growth 48h
CCc1c(C)sc(NC(=O)c2cc(-c3cc(OC)ccc3OC)on2)c1C#N	?	?	–	-67.8	?	–
Cc1cc(NC(=O)c2cc(CC(C)C)on2)no1	–	–	·	–	·	–
COC(=O)c1c(NC(=O)Cc2ccc(OC)c(S(=O)(=O)N3CCOCC3)c2)sc(C)c1C	?	?	–	–	?	13µM
CCN(CC)CCNc1nc2nonc2nc1NCCN(CC)CC	–	12µM	·	–	·	8.3µM
Cc1ccc(NC(=S)Nc2ccc(C(C)C)cc2)cc1S(=O)(=O)N1CCCCCC1	6.3µM	?	?	-99	?	?
C/C(Cl)=C\C[N+](C)(C)CC(=O)OCCc1ccccc1	–	–	·	–	·	–
CC(C)C(=O)Nc1cccc(C(=O)Nc2nnc(C(F)(F)F)s2)c1	·	·	–	–	?	·
O=C(NCc1cccc(Cl)c1)c1ccc2nc(N3CCOCC3)sc2c1	?	–	·	-79.7	·	–
COC(=O)c1c(NC(=O)C2CCCCC2)sc2c1CC(C)(C)NC2(C)C	–	–	·	–	·	–
CCOc1ccc(-c2nc(N)ncc2-c2ccc(Cl)cc2)c(O)c1	?	?	·	?	·	10µM
Cc1ccc(C)c(N2CCN(c3ncnc4c3cnn4-c3ccccc3)CC2)c1	–	–	·	–	–	·
COc1ccc(C)cc1NC(=O)C(Sc1nncn1C)c1ccccc1 (stereo not drawn)	–	–	–	–	–	–
C=CCn1c(SCC(=O)Nc2ccc(Br)cc2)nc(O)cc1=O	·	·	·	-100	·	·
O=C(NCc1cccs1)c1ccc(CSc2nc3ccncc3n2Cc2ccccc2)cc1	·	·	–	–	?	·
O=c1c2oc3ccccc3c2n(Cc2ccc(Cl)cc2)c(=O)n1Cc1ccc2c(c1)OCO2	·	·	–	?	·	·
CC1Sc2ccc(S(=O)(=O)CCC(=O)N3CCc4ccccc43)cc2NC1=O (stereo not drawn)	–	17µM	·	–	·	–
CN(C)CCN1CCN(C2CN(Cc3cn(Cc4ccccc4)nn3)S(=O)(=O)C2)CC1 (stereo not drawn)	·	·	·	–	·	·
c1cncc(-c2nnc(-c3cccnc3)nn2)c1	?	?	?	–	?	2.6µM
CCOC(=O)C(NC(C)=O)C(OC(C)=O)c1cccc([N+](=O)[O-])c1 (stereo not drawn)	–	–	–	–	–	–
COC(=O)c1cn[nH]c1NC(=S)Nc1ccc(C)cc1Cl	?	–	7.3µM	–	?	–
O=C(NC1CCCCC1)C(c1ccc2ncccc2c1)N(Cc1ccc(F)cc1)C(=O)c1cccs1 (stereo not drawn)	?	10.4µM	?	–	?	8.28µM
COc1cc(C(=O)N[C@H](C(=O)NC2CCCCCC2)C(C)C)cc(OC)c1OC	–	12µM	–	–	–	·
C#Cc1cccc(C(=O)N(Cc2cccnc2)CC2CCCN(C3CCCCC3)C2)c1 (stereo not drawn)	·	·	·	-63.0	·	·
CNNC(=S)Nc1cccc(C(F)(F)F)c1	–	?	·	–	–	4.15µM
